Test results taken from PMC12136788.
Numbering of substitutions follows the chain as printed. In all, about 24,000 sequences were measured (“enrichment r”: median about 0.99, highest 2% from about 3.7 on). The sample as a whole holds a higher share of the highest values than the screen did.

T1: UNK ZnF1-3 (human, UniProt Q9C0B0 31-174)
T1 sequence: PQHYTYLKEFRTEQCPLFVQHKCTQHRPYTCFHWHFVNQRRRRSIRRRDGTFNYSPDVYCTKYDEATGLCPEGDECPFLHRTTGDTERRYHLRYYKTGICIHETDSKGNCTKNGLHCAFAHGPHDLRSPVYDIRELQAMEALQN

B1: chr1:93299114:93299115:+_ENSG00000122406_ENST00000370321|hu_hu|motif|central (ssRNA)
RNA: GGGAGUUCUACAGUCCGACGAUCUUGUAUCACCAAGCGUUUCCGAGCAUAAUAAUCAGUUUUACCCUCUCGUCGUCUUCGGAAUUUCACUUGGUAUCUCUUAAAGUAGGCCUUAUUCUUAACAACUUUAACAAACCCCAUCCUCAACAGAGGAUUGAGCAUCA
B2: chr3:32335226:32335227:+_ENSMUSG00000027665_ENSMUST00000108243|mus_mus|motif|central (ssRNA)
RNA: GGGAGUUCUACAGUCCGACGAUCGGCCUCUCUGAACAGUUCAUGUUUGAUGGUGACGAGUGUGGCCUCACGGAGGCAUUCGGAAGUCACUAUCAUUCCAUUGGGGAGUAAACAUUCCACUAGGAUUCGUGGGGGCAUCAAGUGCAACAGAGGAUUGAGCAUCA
B3: chr7:54825262:54825263:-_ENSG00000132432_ENST00000352861|hu_hu|hu_hu_hu_mus_False|48_78 (ssRNA)
RNA: GGGAGUUCUACAGUCCGACGAUCCUGCCGGCUGGGCUCCACAAACUGCAUUACCUGCAUGACUGCCGUUGGAUGGCGGAUUGAGAGUGCCAGGGACCGUAGCUCAGGAGAGAACCGAGCCCAACGGAACCGGAAGCUGGCAACCAACAGAGGAUUGAGCAUCA
B4: 93048056_93048176_2666_3pUTR_ENSMUSG00000020964_ENSMUST00000021347|mouse|control|control (ssRNA)
RNA: GGGAGUUCUACAGUCCGACGAUCCACUGAGAGUUGUCAUUCCGUAUGGCACUGAAACAAACAUUCACUGCAGCUCUGCCGAGAGCCGCGCAUCCCUGAAAAGGAAGGCAGCAGGUUCUAAGCAGCUUCUGGGAUUCAACACGCCAACAGAGGAUUGAGCAUCA
B5: chr17:56552419:56552420:-_ENSMUSG00000013236_ENSMUST00000086828|mus_mus|mus_mus_mus_hu_False|1_88 (ssRNA)
RNA: GGGAGUUCUACAGUCCGACGAUCAAAAAAUACACUAUUUAAAAAAAAAAGAAAAAAACGGGAUACAGUUACACUGAGAGUUUUAAAAGAAAGCUGGAUUCUGGUCCCAGCCCAGUGUCCCCAGGCUGCAGAGCGGGGCAGAGGCAACAGAGGAUUGAGCAUCA
B6: chr17:56552419:56552420:-_ENSMUSG00000013236_ENSMUST00000086828|mus_mus|mus_mus_mus_hu_False|88_98 (ssRNA)
RNA: B5 RNA with U38A, U39A, C138A, A139G, G143C
B7: chr17:56552419:56552420:-_ENSMUSG00000013236_ENSMUST00000086828|mus_mus|mus_mus_mus_hu_False|48_88 (ssRNA)
RNA: B5 RNA with G88A, G92A, C93U, U94A, G95A, C138A, A139G, G143C
B8: chrX:165757501:165757502:-_ENSMUSG00000031352_ENSMUST00000112115|mus_mus|FALSE|FALSE (ssRNA)
RNA: GGGAGUUCUACAGUCCGACGAUCAGCAGGAGAAGAUGCUGAGGCACCCAUGGCUGGAAUCACAGGGGUCACUCCCAAUCUAAAAUACCCAGCAAAACGGGAGGCAAGGAGCGGCGAAGGGCAGGAAGCCACCAGUGUUGCCUUCAACAGAGGAUUGAGCAUCA
B9: chr17:56552419:56552420:-_ENSMUSG00000013236_ENSMUST00000086828|mus_mus|mus_mus_mus_hu_False|18_88 (ssRNA)
RNA: GGGAGUUCUACAGUCCGACGAUCAAAAAAUACACUAUUUAAAAAAAAAAGAAAAAAACGGGAUACAGUUACACUGAGAGUUUUAAAAGAAAGCUGGAUUCUGGUCCCAGCCCAGUGGCAGGCAGGGGCAGAGCGGGGAGGAGCCAACAGAGGAUUGAGCAUCA
B10: chr14:92628060:92628061:+_ENSG00000165934_ENST00000298875|hu_hu|motif|central (ssRNA)
RNA: GGGAGUUCUACAGUCCGACGAUCUUGACAUCAUGUCCUUUAUACAAUGGCAUAUUGUUCAUAUAAAAGGUCUCUUAUCCGGUAAAAAUCUUGACAAAGGCAGCCUUCUAAUCCAAUGCGUCCAGUUUCCGUUCUGCGGACUGCCAACAGAGGAUUGAGCAUCA
B11: chr17:32333828:32333829:-_ENSMUSG00000024002_ENSMUST00000121285|mus_mus|FALSE|FALSE (ssRNA)
RNA: GGGAGUUCUACAGUCCGACGAUCUACAGUACAGCCACAGUCACACACUACCCACAGCGCAGUGGGAGCCGCCGCUCACUGAGGAGACGAUCACACCAUUUGGAGAUAAGCAGUGCCACUGUGUCUGAGGAGAAGAGAGUUAAACAACAGAGGAUUGAGCAUCA
B12: chr17:88387627:88387628:+_ENSMUSG00000005370_ENSMUST00000005503|mus_hu|motif|central (ssRNA)
RNA: GGGAGUUCUACAGUCCGACGAUCAAAAUCAUCUCCAAAAAAAGUCUUCGUAAUGCAAGGAUGGCGUGAUCCUUUAAGCUCGGAGAAGGGGGGGGUAUCUUCCGGCAACAGAAUUACUGGGCGACACAUAGGACCAUCACCCCCCAACAGAGGAUUGAGCAUCA
B13: chr8:26941818:26941819:-_ENSMUSG00000031575_ENSMUST00000166078|mus_mus|FALSE|FALSE (ssRNA)
RNA: GGGAGUUCUACAGUCCGACGAUCACUAGCAGACACAGCACUGCUUUGUUUCUGGUUGUCAUAAGCAGGACCAAUAUUACUAAGAUCCUGAUCCAAAAGUCCAAACUUGGGGUAAUCUUCUUCUGGGUCUUUGCUUCCUGGGUCCAACAGAGGAUUGAGCAUCA
B14: chr1:163117127:163117128:-_ENSG00000143248_ENST00000313961|hu_mus|hu_hu_hu_mus_False|58_98 (ssRNA)
RNA: GGGAGUUCUACAGUCCGACGAUCUGCUACAAAGGAUGGAGGAAAUAUCACAGGGCAACUUUUGGAAGCCUGACCAGAUUACUACUUGAUUAGCUCCUUAUAAAAUUCAGAGCGCACAAAGCGGGGCAGAGAAUCCUUCUCCAUCAACAGAGGAUUGAGCAUCA
B15: chr18:90710673:90710674:+_ENSMUSG00000024614_ENSMUST00000025515|mus_mus|motif|central (ssRNA)
RNA: GGGAGUUCUACAGUCCGACGAUCACCUAAUAAAAAUUCUGAAAUUAGCUAAAAUGAAGGCAUCAAAAUUAACAAAUGAUCGGUAGUAAACAUUAUCACAAAAUACCCACUCUUAGACACGACUGCAUUCUGAUGAAAGAUGCGCAACAGAGGAUUGAGCAUCA

target: T1, UNK ZnF1-3; test: nsRBNS (natural sequence RNA bind-n-seq); RBNS binding buffer (assumed for nsRBNS): 25 mM Tris pH 7.5, 150 mM KCl, 3 mM MgCl2, 0.01% Triton X-100, 500 ug/ml BSA, 20 U/ml SUPERase-In, 4 C; UNK is unkempt and MSI1 is Musashi-1; names of the RNAs are library labels; protein concentration not given here; high values mean tight binding

Row | Binder | binding signal [enrichment R]
1 | B1 | 0.572
2 | B2 | 1.05
3 | B3 | 1.55
4 | B4 | 0.952
5 | B5 | 7.19
6 | B6 | 16
7 | B7 | 16.3
8 | B8 | 1.75
9 | B9 | 9.03
10 | B10 | 0.899
11 | B11 | 1.36
12 | B12 | 1.58
13 | B13 | 0.761
14 | B14 | 1.55
15 | B15 | 1.85
